# According to the supplement of paper PMC10981050:
# “And” between values parts separate entries of the source, which are not always exact repeats. Equal values may be shown once. Where a name gives a salt, the structure may show the parent alone.
# Key:
# Test in all cases: cell viability relative to vehicle control; higher = less cytotoxic
# Conditions in all cases: 10 µM
# K562 = tested on: K562
# Outline: (§1)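 CRISPR-edited SRSF2 P95 mutant and isogenic wild-type clones of four leukaemia lines were screened against Selleck bioactive, kinase and epigenetic probe libraries, with identity-inconsistent compounds removed. Compounds were acoustically dispensed into 384-well plates at a single 10 µM dose, with 2000 cells in 50 µL medium per well. After 48 h, supernatant was removed and CellTiter-Glo luminescence was read. Viability was expressed as percent of the on-plate DMSO vehicle control, analysed in Genedata Screener.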
# MARIMO = tested on: MARIMO
# Outline: as §1
# MOLM14 = tested on: MOLM14
# Outline: as §1
# OCI-AML2 = tested on: OCI-AML2
# Outline: as §1
SMILES,cell viability (K562; SRSF2 genotype: SRSF2 P95H/wt),cell viability (K562; SRSF2 genotype: SRSF2 wt/wt) [%],cell viability (MARIMO; SRSF2 genotype: SRSF2 P95H/wt) [%],cell viability (MARIMO; SRSF2 genotype: SRSF2 wt/wt) [%],cell viability (MOLM14; SRSF2 genotype: SRSF2 P95H/wt) [%],cell viability (MOLM14; SRSF2 genotype: SRSF2 wt/wt) [%],cell viability (OCI-AML2; SRSF2 genotype: P95H/wt) [%],cell viability (OCI-AML2; SRSF2 genotype: wt/wt) [%]
Cc1coc2c1C(=O)C(=O)c1c-2ccc2c(C)cccc12 [Tanshinone I],66.7% and 48.1%,41.4,70.6,63.4,76.1,48.3,57.5,60
CO[C@@]12[C@H](COC(N)=O)C3=C(C(=O)C(C)=C(N)C3=O)N1C[C@@H]1N[C@@H]12 [Mitomycin C],17.1% and 28%,21,5.24,2.95,0.73,0.37,0.41,0.98
O=c1c(O)c(-c2ccc(O)cc2)oc2cc(O)cc(O)c12 [Kaempferol],96.1% and 106%,108,98.1,117,57.4,68,81.7,67.5
C=CCC(=NOS(=O)(=O)O)S[C@@H]1O[C@H](CO)[C@@H](O)[C@H](O)[C@H]1O (stereo in doubt) [Sinigrin],96.4% and 104%,99.7,93.4,96.4,94.1,97.8,101,101
O=C1C(=O)N(Cc2ccc(Cl)c(Cl)c2)c2ccccc21 [Apoptosis Activator 2],62.4% and 47.9%,37.7,25.5,33.1,3.92,1.81,32,13.7
O=C(Cn1nnc(-c2ccncc2)c1-c1ccccc1)Nc1ccc(-c2ccccc2)cn1,58% and 48.3%,57.6,51.6,53.3,54.6,51.1,35.9,40.8
CNC(=O)c1ccc(C)c(-n2c(C)cc(OCc3ccc(F)cc3F)c(Br)c2=O)c1,74% and 77.8%,82.4,65.6,58.4,69.8,78.8,72.8,72.2
COc1cc(C(=O)NS(=O)(=O)c2ccccc2C)ccc1Cc1cn(C)c2ccc(NC(=O)OC3CCCC3)cc12 [Zafirlukast (Accolate)],97.3% and 96.5%,92.8,96,110,94.3,97,94.4,104
c1ccc2c(c1)CCCC2C1=NCCN1 (stereo not drawn) [Tetrahydrozoline HCl],101% and 92.1%,92.9,92.1,97.2,79.5,90.7,87.8,93.8
Cc1cc(=O)oc2ccc(O)cc12 [6-Hydroxy-4-methylcoumarin],111% and 101%,107,107,97,101,103,96,104
COc1ccc(C(C)=O)c(O)c1 [Paeonol (Peonol)],103% and 101%,99.5,104,97.9,102,102,98.3,91.5
CO[C@@]1(NC(=O)CSC[C@@H](N)C(=O)O)C(=O)N2C(C(=O)O)=C(CSc3nnnn3C)CS[C@@H]21 [Cefminox Sodium],103%,99,105,109,96,106,99.4,98
CCOC(=O)N1CCC(CN(Cc2ccc(Cl)cc2)Cc2ccc([N+](=O)[O-])s2)C1 (stereo not drawn) [Stenabolic (SR9009)],56% and 70.8%,63.4,33.5,25.5,45.6,41.9,39.1,41.4
C=C1C(=O)O[C@@H]2/C=C(\C)CC/C=C(\C)CC[C@@H]12 [Costunolide],23.8% and 32%,41.4,25.3,17.8,3.29,5.5,2.25,7.11
Fc1ccc2[nH]ccc2c1-c1nc(N2CCOCC2)c2sc(CN3CCN(CC4CC4)CC3)cc2n1,77.2% and 81.7%,76.6,68.5,67.3,45.5,45.1,40.4,34.5
CC(C)[C@H](C(=O)Nc1ccc(C(=O)NO)cc1)c1ccccc1,1.61% and 11.3%,3.69,5.31,12.1,0.73,0.52,2.49,4.03
Cc1ccc2nc(CN(CCN(Cc3nc4ccc(C)cc4[nH]3)Cc3nc4ccc(C)cc4[nH]3)Cc3nc4ccc(C)cc4[nH]3)[nH]c2c1,1.04% and 0.84%,1.19,0.68,0.61,0.58,0.53,0.47,0.63
O=C1c2c(O)ccc(O)c2C(=O)c2c(NCCNCCO)ccc(NCCNCCO)c21 [Mitoxantrone 2HCl],3.59% and 6.17%,3.76,4.5,1.79,0.19,0.15,0.48,7.36
Cc1ncc(CCCN(C)C)cc1Nc1ncc2c(n1)-c1ccc(C(F)(F)F)cc1NC(=S)C2,46.2% and 57.9%,54.3,49.5,44.5,18.3,8.47,16.3,21.1
COc1cc2c(cc1O)[C@@H](Cc1ccc(O)c(Oc3ccc(C[C@@H]4c5cc(OC)c(OC)cc5CCN4C)cc3)c1)N(C)CC2 [Daurisoline],30.5% and 37.4%,15.9,3.28,9.42,1.06,0.83,1.65,1.01
C=C(C)[C@@H]1CC[C@]2(C(=O)O)CC[C@]3(C)[C@H](CC[C@@H]4[C@@]5(C)CC[C@H](O[C@@H]6OC[C@H](O)[C@H](O)[C@H]6O[C@@H]6O[C@@H](C)[C@H](O)[C@@H](O)[C@H]6O)[C@@](C)(CO)[C@@H]5CC[C@]43C)[C@@H]12 [Pulchinenoside A],97.5% and 96.7%,92,93.9,106,102,96.6,94.6,105
